# According to PubChem BioAssay (NCI):
# About 79,000 compounds went through this panel and 15% of them were active in at least one assay; those are over-represented in the sample as a whole. The source made the active and inactive calls. No stated cut-off is given here; in the data, active means growth inhibition above about 70%; inactive means the rest.
# Experiment: NCI Yeast Anticancer Drug Screen. Data for the cln2 rad14 strain (AID 165);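 further: 0% = growth equal to vehicle treated cultures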
# Details: S. cerevisiae cln2 rad14 strain, at 50.0 µM, hits give high values
# How it was run: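 Test compounds were added to cln2 rad14 yeast cultures; inhibition of growth was then determined by comparison with vehicle treatment.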
row,SMILES,growth inhibition
1,O=S(=O)(Oc1ccc(OS(=O)(=O)c2ccccc2)cc1)c1ccccc1,0.05% (inactive)
2,Nc1cccc2c1C(=O)OC2=O,-5.7% (inactive)
3,CCC(C(=O)c1ccccc1)c1cccc2c1N(C(C)=O)CC2 (stereo not given),-5.6% (inactive)
4,COc1ccc(OC)c(NC(=O)c2ccc(Cl)c(Cl)c2)c1,-9.25% (inactive)
5,CCCCCCCCCCCCCCCCS(=O)(=O)N/N=c1\cc(-c2ccccc2Cl)c2ccccc2n1C,6.45% (inactive)
6,C=CC1CC(NC(=O)OC)C(=O)O1 (stereo not given),-38.1% (inactive)
7,CC1(C)C(CC(=O)O)CC1C(=O)O (stereo not given),11.2% (inactive)
8,Cc1cc(N)ccc1N=Nc1ccc(S(=O)(=O)CCOS(=O)(=O)O)cc1,-4.65% (inactive)
9,Oc1ccc(C2SCc3nc4ccccc4n32)cc1 (stereo not given),-7.3% (inactive)
10,C/C(N)=C\c1nc(=O)ccs1,24.8% (inactive)
11,C#[N+]CCOP(=O)(OCC1OC(n2cc(C)c(=O)[nH]c2=O)CC1N=[N+]=[N-])O[C@H]1CC[C@@]2(C)C(=CC[C@H]3[C@@H]4CC[C@H](C(C)/C=C/C(CC)C(C)C)[C@@]4(C)CC[C@@H]32)C1 (stereo not given in full),-7.4% (inactive)
12,O=C(O)c1ccc(O)cc1,2.45% (inactive)
13,O=C1c2cccc3c([N+](=O)[O-])ccc(c23)C(=O)N1CC1CCCO1 (stereo not given),40.8% (inactive)
14,COC(=O)C(C(C)C(C)[N+](=O)[O-])=P(c1ccccc1)(c1ccccc1)c1ccccc1 (stereo not given),11.2% (inactive)
15,CC(=O)OC(C)C1CCCC1OC(C)=O (stereo not given),5.75% (inactive)
16,O=Cc1ccnc2c(Cl)cccc12,15.1% (inactive)
17,CCOC(=O)c1ccc(NC(=S)NC(=O)c2cccc([N+](=O)[O-])c2)cc1,-12.8% (inactive)
18,CCN(CC)S(=O)(=O)Nc1c(C)n(C)n(-c2ccccc2)c1=O,-3.7% (inactive)
19,Cc1cc(S(=O)(=O)Nc2n[nH]c(Nc3ccccc3)n2)c(S)cc1Cl,9.6% (inactive)
20,N#CC(C#N)=NNc1ccc2cn[nH]c2c1,-21.1% (inactive)

row,SMILES,growth inhibition
1,COC(=O)C1CCC(/C(C#N)=C2/CCC(C(=O)OC)[N-]2)=N1.COC(=O)C1CCC(/C(C#N)=C2/CCC(C(=O)OC)[N-]2)=N1.[Cu+2] (stereo not given),-43.3% (inactive)
2,CCOC(=O)CN1C(=O)C(=O)N(c2ccc(OC)c3ccccc23)C1=O,-40% (inactive)
3,CCOC(=O)COC(=O)C1C(C(N)=O)N(CC(=O)OCC)CCN1CC(=O)OCC (stereo not given),-0.85% (inactive)
4,Cc1nc(=S)[nH][nH]1,3.5% (inactive)
5,CNC(=O)OCc1nc(SSC(C)(C)C)n(C)c1COC(=O)NC,1.9% (inactive)
6,COc1cccc2c1C(=O)C1(O)CCCCC21 (stereo not given),-21.4% (inactive)
7,CC1(C)C(O)C(C)(C)C1O (stereo not given),6.95% (inactive)
8,CCNC1=C(Cl)C(=O)c2ccccc2C1=O,-21.4% (inactive)
9,Cc1sc2ccnc(C)c2c1S(=O)(=O)O,-3.5% (inactive)
10,COC(=O)c1ccc(/C=C(\c2ccc([N+](=O)[O-])o2)S(=O)(=O)c2ccc(NC(C)=O)cc2)o1,71.7% (active)
11,CC(=O)Nc1ccc(S(=O)(=O)Oc2noc3ccccc23)cc1,11.1% (inactive)
12,CC(C)(S(=O)(=O)Oc1ccccc1)S(=O)(=O)Oc1ccccc1,-16.9% (inactive)
13,CC(=O)Nc1cc(C)c(C)cc1[N+](=O)[O-],3.3% (inactive)
14,CCNC(=O)NC(=O)C(C)(C)Oc1ccc(Cl)cc1,12.5% (inactive)
15,C=C1CC[N+]2(CCCCCC)CCCC12 (stereo not given),-1.4% (inactive)
16,COc1cc2c(cc1OC)C(C#N)(C(c1ccccc1)c1ccccc1)N(C(=O)c1ccccc1)C=C2 (stereo not given),-1.15% (inactive)
17,O=C(O)c1ccc2c(c1)CC1(C2)Cc2ccccc2C1=O (stereo not given),-14.2% (inactive)
18,Cc1cnn(-c2ccccc2)[n+]1[O-],-28.8% (inactive)
19,O=C(c1ccc(O)cc1)C1N=NCC1c1ccccc1 (stereo not given),-17.8% (inactive)
20,CC1=CC(=O)C(CN(C)C)(CN(C)C)C(C)(C)C1,0.25% (inactive)
